Measurements taken from PubChem BioAssay AID651965 (National Center for Advancing Translational Sciences (NCATS), 2013).
The campaign covered roughly 340,000 compounds. About 6,400 (1.9%) were called active. Where a call stands in place of a potency, no number is given. About 4% were inconclusive and are not listed. The call rests on the fitted dose curve; in most records, active means well fitted falling curve with a large enough effect; inconclusive means small, poorly fitted or top-dose-only effect; inactive means no such curve, though single readings can be large or run the other way. The sample as a whole holds a higher share of actives than the screen did.

molecular target: ATP-dependent Clp protease proteolytic subunit (Bacillus subtilis (strain 168)) (UniProt P80244); assay: qHTS Assay for Activators of ClpP; further: the source files actives as falling curves though it sought activators and does not explain the sign; nearly all actives have a fitted effect of over 65% in size; settings: purified B. subtilis ClpP, FRET peptide cleavage, 20 min; series mostly up to 57.5 µM
Summary of the method: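 ClpP 10 microg/mL final, pH 8 Tris/KCl buffer with BSA, glycerol, Tween-20; compound pinned in; FRET-FV substrate; RT 20 min; Ex320/Em430; ΔFRET vs ADEP 5.8 microM, DMSO, no enzyme.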
Potency means the concentration at half of the fitted maximal effect.

Chain of ATP-dependent Clp protease proteolytic subunit (Bacillus subtilis (strain 168)) (P80244 whole entry, looked up): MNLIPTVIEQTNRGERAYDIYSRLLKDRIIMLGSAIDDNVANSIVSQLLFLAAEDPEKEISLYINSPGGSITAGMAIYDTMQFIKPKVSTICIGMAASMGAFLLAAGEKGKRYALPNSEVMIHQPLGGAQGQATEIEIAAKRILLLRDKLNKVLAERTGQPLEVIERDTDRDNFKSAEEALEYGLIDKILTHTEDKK

Compound | Potency
Cc1ccc(-n2nc(CO)c(C(=O)NCCc3ccccc3)n2)cc1 | 10 µM (active)
CCOC(=O)NN1C(=O)c2ccccc2NC1c1cccc(O)c1 (configuration not stated) | 31.6 µM (active)
Cc1cc(=O)[nH]c(SCc2ccc(Cl)cc2)n1 | inactive
O=C(NCc1ccco1)c1cnn2c(C(F)(F)F)cc(-c3ccco3)nc12 | inactive
CC(C)c1ccc(Cn2c(COc3ccccc3)nc3ccccc32)cc1 | inactive
C=CCc1cccc2cc(C(=O)N3CCN(C(=O)OCC)CC3)c(=O)oc12 | inactive
COC(=O)C1(C(=O)OC)C[C@H](c2ccccc2)N(Cc2ccccc2OC)[C@@H]1c1ccccc1 | inactive
CC(C)C(=O)N1CCC2(CC1)Oc1ccc(F)cc1C(=O)C21CC(c2ccccc2)=NO1 (configuration not stated) | inactive
CC(C)(C)NC(=O)C(c1ccco1)N(Cc1ccc2c(c1)OCO2)C(=O)Cn1nnc2ccccc21 (configuration not stated) | inactive
Cc1cc(C)n2nc(C(=O)OCC(=O)N(CCC#N)c3ccc(F)cc3)nc2n1 | inactive
CCOC(=O)c1cc(=O)c2ccc(OCc3ccccc3)cc2o1 | inactive
O=C(NCc1ccc(Cl)cc1)c1cc2c(nc3sccn32)s1 | 31.6 µM (active)
NC(c1csc(NC(=O)Nc2ccccc2Oc2ccccc2)n1)c1ccccc1Cl (configuration not stated) | inactive
O=C(N/N=C\C1CC=CCC1)c1ccc(Br)o1 (configuration not stated) | inactive
Cc1ccc(C(=O)OC(C)CN2CCOCC2)cc1 (configuration not stated) | 39.8 µM (active)
COc1ccc(CCNC(=O)COC(=O)c2cnc(Cl)c(Cl)c2)cc1 | inactive
COC(=O)c1c(NC(=O)c2ccc(Cl)c(Cl)c2)sc2c1CCCC2 | inactive
CCc1nc2ccc(C(=O)N3CCN(S(=O)(=O)CC)CC3)cn2c1N(C=O)CCC(C)C | inactive
CCc1nc2c(OCc3ccc(Cl)cc3Cl)cccn2c1N(C)C(=O)C(C)C | inactive
CN1OC[C@@H]2CN(C(=O)C(C)(C)C)[C@H](c3ccc(-n4ccnc4)cc3)C[C@@H]21 | inactive
COc1ccc(CCNC(=O)CSc2nc(C)nc3c2oc2ccccc23)cc1OC | inactive
Brc1ccc2nc(-c3ccccc3)c(Cc3ccccc3)n2c1 | inactive
CC(C)CCN(C(=O)Nc1ccc(Cl)c(Cl)c1)C(C)c1cccs1 (configuration not stated) | inactive

Compound | Potency
c1ccc(CCc2ccccn2)cc1 | inactive
Cc1ccc(N2CC(C(=O)Nc3ccc(N(C)C)cc3)CC2=O)cc1Cl (configuration not stated) | inactive
O=C(NCCCN1CCOCC1)c1cc(-c2ccccc2F)no1 | inactive
COc1cccc(-c2ccc3c(c2)N(Cc2ccccc2OC)C(=O)C(C)S3)c1 (configuration not stated) | inactive
CCOC(=O)C1=CCC(c2ccc(F)cc2)N(S(=O)(=O)c2ccc(C)cc2)C1 (configuration not stated) | inactive
CCOC(=O)C1=CCC2C(=O)N(Cc3ccccc3)C(=O)C12 (configuration not stated) | inactive
CC1(C(=O)NS(=O)(=O)C2CC2)CCCN(C(=O)CSc2ccccc2)C1 (configuration not stated) | inactive
Cc1cc(Nc2ccc(C)c(C)c2)n2ncnc2n1 | inactive
COCCNC(=O)CSc1nc(N)c(NC(=O)c2ccco2)c(=O)[nH]1 | inactive
CS(=O)(=O)/C(C#N)=C/c1cccn1S(=O)(=O)c1ccc([N+](=O)[O-])cc1 | inactive
CCCCC(CCCC)c1ccc(C=Nc2ccc(/C=C/c3ccnc4ccccc34)cc2)cc1 | inactive
CCN1CCN(C(=O)CN(C)S(=O)(=O)c2ccc(OC)cc2)CC1 | inactive
O=C(NCc1ccc(F)cc1)c1ccc(Cn2c(SCc3ccc(F)cc3)nc3cccnc32)cc1 | 28.2 µM (active)
Nc1ncnc2c1ncn2[C@@H]1O[C@H](C(=O)NCC(F)(F)F)[C@@H](O)[C@H]1O | inactive
COc1ccc(Cl)cc1-c1cc(C(=O)Nc2cc(OC)c(OC)c(OC)c2)[nH]n1 | inactive
O=C(Nc1ccc2c(c1)OCCO2)C(C1CC1)N1CCC(Cc2ccccc2)CC1 (configuration not stated) | inactive
Cc1nc(C(=O)NCc2ccccc2)sc1C1(C)CC(c2cccnc2)=NO1 (configuration not stated) | inactive
O=C(Nc1cccc(-c2nc3ncccc3o2)c1)c1ccco1 | inactive
O=C1c2ccccc2C(=O)N1c1cccc2ccccc12 | 7.94 µM (active)
CC(CN1CCOCC1)OC(=O)c1ccc(C(C)(C)C)cc1 (configuration not stated) | inactive
CCOC(=O)C(Cc1ccc(N)cc1)N1C(=O)c2ccccc2C1=O (configuration not stated) | inactive
COc1ccc2oc(=O)c(C(=O)O)cc2c1 | 20 µM (active)
O=C1c2cccc3cccc(c23)N1CN1CCN(c2ccccn2)CC1 | inactive

Compound | Potency
CC(C)OCCCNc1ncnc2c1[nH]c1ccc(F)cc12 | 15.8 µM (active)
Cc1ccc(OCC(=O)Nc2ccc(-c3nnc(-c4ccco4)o3)cc2)cc1 | 28.2 µM (active)
CN1CCN(C(=O)c2ccc(-c3cc4nc(NCc5cccnc5)n(C)c(=O)c4s3)cc2)CC1 | inactive
COc1cccc(CNC(=O)[C@@H]2CCCN2C(=O)[C@@H]2CCCN2C(=O)c2ccccc2)c1 | inactive
COc1cc2c(=O)n(C)c3ccccc3c2cc1OC | inactive
Cc1ccc(F)c(S(=O)(=O)NC(=O)C2(C)CCN2C(=O)c2ccco2)c1 (configuration not stated) | inactive
CC(=O)Nc1cccc(C(=O)OCC(=O)c2ccc3c(c2)OCO3)c1 | 12.6 µM (active)
O=C(Nc1ccn(Cc2ccccc2)n1)c1n[nH]c([N+](=O)[O-])c1Cl | 22.4 µM (active)
Cc1ccc(C(=O)/C=C/c2c(C)nn(-c3ccccc3)c2Cl)cc1 | 6.31 µM (active)
O=C(C1CC(=O)N(c2ccc(Br)cc2)C1)N1CCCC1 (configuration not stated) | inactive
OC(c1ccccc1)(c1ccccc1)C1CCN(CCCOc2ccccc2)CC1 | inactive
CCc1nc2c(OCCOc3ccccc3)cccn2c1N(C)C(=O)c1ccccc1F | inactive
CCOc1ccc(CCN2C(=S)N([C@@H](CC(C)C)CN3CCC[C@@H]3CN3C(=S)NC[C@@H]3Cc3ccc(O)cc3)C[C@@H]2CC(C)C)cc1 | inactive
COc1ccc(C(=O)Nc2ccccc2C(=O)N2CCN(c3ccccc3)CC2)cc1 | inactive
CCOC(=O)N1CCN(C(=O)C(=O)Nc2sc3c(c2C#N)CC(C)(C)OC3)CC1 | inactive
C=CCn1c(SCn2nnc3ccccc3c2=O)nnc1-c1ccc(Cl)cc1 | inactive
C#Cc1cc(N2CCN(C(=O)c3ccoc3)CC2)n2nc(-c3cccc(Cl)c3)cc2n1 | inactive
CC(C)OC(=O)C(C#N)c1nc2ccccc2nc1N1CCN(Cc2ccccc2)CC1 (configuration not stated) | inactive
Cc1occc1C(=O)Nc1nnc(-c2ccncc2)s1 | 31.6 µM (active)
CCCSc1nc(NCc2ccco2)c2c3c(sc2n1)COC(C)(CC)C3 (configuration not stated) | inactive
CSc1ccc(CN2CCC2(C)C(=O)Nc2ccc(C)c(O)c2)cc1 (configuration not stated) | inactive
